Measured values from PubChem BioAssay (NCATS).
Records with an inconclusive call do not appear. Active and inactive are the calls of the source. Calls follow the shape of the dose curve; as a rule, active = well fitted inhibition curve with a large enough effect; inconclusive = small, poorly fitted or top-dose-only effect; inactive = flat fitted curve, though single readings scatter. Where a SMILES comes first, the peptide text is derived from it. [ ]: non-standard residue; d: D form. ξ: configuration not given here. ξPhe(βξ-Me) = CC(c1ccccc1)C(N)C(=O)O; GABA = NCCCC(=O)O

Experiment: P-glycoprotein substrates identified in KB-8-5-11 adenocarcinoma cell line, qHTS therapeutic library screen (AID 1346987); also: nearly all actives have a fitted effect of over 65% in size
Conditions: KB-8-5-11 (P-gp overexpressing) viability, CellTiter-Glo, 72 h; series mostly up to 44.5 µM; activity change, negative = cytotoxicity: at the top concentration
How it was run: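 P-gp-mediated resistance screen: KB-8-5-11 cells treated 72 h with compounds in dose-response. CellTiter-Glo viability.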
% is scaled to controls: 0 for no effect and ±100 for the full control effect; potency is read from the fitted curve at half-maximal effect.

Compound | outcome | activity change, negative = cytotoxicity | Potency
CC1=C(C(=O)O)/C(=C/CO[C@@H]2O[C@H](COC(=O)/C=C/c3ccc(O)cc3)[C@@H](O)[C@H](O)[C@H]2O)C(O)C1 (stereo not given in full) | inactive [at 17.3 µM] | – | –
CC(=O)NC1C(OC(C)(C)C2CCC3(C)C=C(C4CCC5C4(C)CC(O)C4OC(C(C)(C)O)CCC45C)CCC3O2)OC(CO)C(O)C1O (stereo not given) | – | 3.65% [at 17.3 µM] (inactive) | –
O=C(O)c1cc(I)ccc1NC(=O)[C@H](Cc1ccccc1)NCc1ccccc1 | – | 6.68% (inactive) | –
CC1NC(=O)CCCNC(=O)C(Cc2c[nH]c3ccccc23)NC(=O)C(C)NC(=O)C(C(C)C)NC(=O)C(C(C)c2ccccc2)NC(=O)C(C(C)C)NC1=O (stereo not drawn) (cyclo([GABA]AV[ξPhe(βξ-Me)]VAW); configuration not given here) | – | 1.69% [at 17.3 µM] (inactive) | –
CC(C)[C@H]1CC[C@@]2(O)COC(=O)[C@H]2[C@@H]1/C=C(\CO)C(=O)O | – | 3.28% (inactive) | –
C=C(C)C1CC[C@]2(C(=O)O)CC[C@]3(C(=O)O)[C@H](CCC4[C@@]5(C)CC[C@H](O)C(C)(C)C5CC[C@]43C)C12 (stereo not given in full) | – | -0.661% [at 17.3 µM] (inactive) | –
C=C(C)[C@@H]1CC[C@]2(C)CC[C@]3(C)[C@H](CC[C@@H]4[C@@]5(C)CC[C@@H](O)C(C)(C)[C@@H]5CC[C@]43C)[C@@H]12 | – | -4.26% [at 17.3 µM] (inactive) | –
Cc1cnc(NC(=O)Nc2cc(Br)c(C)cc2OCC2CNCCO2)cn1 (stereo not given) | – | – | 8.2 µM (active)
C=C1C[C@]23C[C@H]1[C@@H](O)C[C@H]2[C@@]12C=C[C@H](O)[C@@](C)(C(=O)O1)[C@H]2[C@@H]3C(=O)O | – | 1.24% (inactive) | –
CC1(CCOC2OC(CO)C(O)C(O)C2O)CCC23OC2(C1)C(O)CC1C(C)(C(=O)O)CCCC13C (stereo not given) | inactive [at 17.3 µM] | – | –
COc1cc(C(=O)OC[C@H]2O[C@@H](Oc3ccccc3/C=C/C(=O)O)[C@H](O)[C@@H](O)[C@@H]2O)cc(OC)c1OC | – | 5.19% [at 17.3 µM] (inactive) | –
C[C@]12C=C[C@@]3(CCC4[C@](C)(CO)CCC[C@@]4(C)C3CC1)C2 (stereo not given in full) | – | 6.2% (inactive) | –
CC1(C)CCC2(C(=O)OC3OC(CO)C(O)C(O)C3O)CCC3(C)C(=CCC4C5(C)CCC(OC6OC(C(=O)O)C(OC7OC(CO)C(O)C(O)C7O)C(OC7OC(CO)C(O)C(O)C7O)C6O)C(C)(C)C5CCC43C)C2C1 (stereo not given) | – | 4.92% [at 9.29 µM] (inactive) | –
Cn1c(=O)cc(N2CCCC(N)C2)n(Cc2cc(F)ccc2C#N)c1=O (stereo not given) | – | 3.03% (inactive) | –
COc1c/c(=C2\C=c3ccccc3=N2)[nH]/c1=C\c1[nH]c(C)cc1C | – | – | 1.16 µM (active)
CCC(C)C(=O)OC1CC(C)C=C2C=CC(C)C(CCC(O)CC(O)CC(=O)O)C21 (stereo not given) | – | -12.7% [at 17.3 µM] (inactive) | –
COc1ccc(N(C)c2nc(C)nc3ccccc23)cc1 | – | – | 0.0065 µM (active)
CC(C)(C)OC(=O)N1CCC(OCc2nc(-c3ccncc3)no2)CC1 | – | -0.687% (inactive) | –
CC1(C)C2CC=C(COC3OC(COC4OCC(O)(CO)C4O)C(O)C(O)C3O)C1C2 (stereo not given) | inactive [at 17.3 µM] | – | –
Cc1cc(OCc2nnc(SC3CCCC3)n2-c2cccnc2)ccc1-c1ccc(S(C)(=O)=O)cc1 | – | – | 2.91 µM (active)
COc1ccc(-c2ccc3c(N4CCOCC4)nc(N4CC(C)OC(C)C4)nc3n2)cc1CO (stereo not given) | – | – | 0.651 µM (active)
C[C@]12C[C@@H](O)[C@@H]3C[C@@]1(O[C@@H]1O[C@H](CO)[C@@H](O)[C@H](O)[C@H]1O)[C@]3(COC(=O)c1ccccc1)C(=O)O2 | inactive [at 17.3 µM] | – | –
O=C(OC[C@@]1(O)CO[C@@H](O[C@H]2[C@H](Oc3ccc(O)cc3)O[C@H](CO)[C@@H](O)[C@@H]2O)[C@@H]1O)c1ccc(O)cc1 | – | 1.59% [at 17.3 µM] (inactive) | –
Cc1c(F)cc(C(=O)NC2CC2)cc1-c1c(F)cn2c(C(C)(C)C)nnc2c1F | – | -12.4% (inactive) | –
CC1CCC2(C=O)C(CO)=CCCC2C1(C)CC(=O)O (stereo not given) | – | 7.97% (inactive) | –
COC(=O)C1(C)CCC2(C(=O)O)CCC3(C)C(=CCC4C5(C)CC(O)C(OC6OCC(O)C(O)C6O)C(C)(CO)C5CCC43C)C2C1 (stereo not given) | inactive [at 17.3 µM] | – | –
CN(C)C1CCN(C(=O)c2ccc(NC(=O)Nc3ccc(-c4nc(N5CCOCC5)nc(N5CCOCC5)n4)cc3)cc2)CC1 | – | -11.8% (inactive) | –
C1CCC[C@H]2CCCN3CC[C@@H](CCCCCC[C@@H]4CCCN5CC[C@@H](CC1)O[C@@H]45)O[C@@H]23 | inactive [at 0.0709 µM] | – | –
COc1cc(C(=O)NC2CCN(C)CC2)ccc1Nc1ncc2c(n1)N(C1CCCC1)CC(F)(F)C(=O)N2C | – | – | 1.16 µM (active)
COc1ccc([C@@H]2OC[C@H]3[C@@H]2CO[C@@H]3c2ccc(OC3OC(CO)C(O)C(O)C3O)c(OC)c2)cc1OC (stereo not given in full) | – | -13.5% [at 17.3 µM] (inactive) | –
